Results on eleven compounds are retold here after PubChem BioAssay (NCI).

Among the test systems are NCI-H23 lung; NCI-H226 lung; NCI-H322M lung; HOP-62 NSCLC; NCI-H460 lung; HOP-92 NSCLC; NCI-H522 lung; A549/ATCC NSCLC; 786-0 renal; COLO 205 colon.
Holding throughout (experiment): NCI-60 one-dose screen, 48 h (100 = growth as untreated, 0 = no growth, -100 = all killed)
Common to all, as to settings: 10 µM unless noted

Molecules are shown by their SMILES. This is part of a sample that, as a whole, favours compounds with a hit. Of some 83,000 tested, about 20% had one in any assay.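 Plates (96-well) were seeded with cells, treated with compound at one concentration, and incubated for 48 hours before percent growth was determined.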 Unmarked numbers belong to inactive results. Active and inactive are the calls of the source. Rule for the calls: active = growth percent below 10; inactive = the rest.

For the compound `CC(=O)N1N=C(c2ccc(Nc3nc(Nc4ccc(Cl)cc4)nc(Nc4ccc(Cl)cc4)n3)cc2)CC1c1ccco1` (stereo not given), the growth was 85.4% in the experiment on NCI-H23 lung; 100% in the experiment on NCI-H226 lung; 103% in the experiment with NCI-H322M lung; 91.9% in the experiment on HOP-62 NSCLC; 96.9% with NCI-H460 lung; 99.9% in the experiment with HOP-92 NSCLC. Also, the growth was 68.4% in the experiment with NCI-H522 lung, 72.1% in the experiment on A549/ATCC NSCLC, 86.7% in the experiment on 786-0 renal and 109% with COLO 205 colon.
As to `CS(=O)(=O)Nc1cc(-c2ccc3ncnc(Nc4ccc5c(cnn5Cc5ccccn5)c4)c3c2)cnc1Cl`, the growth in the experiment with NCI-H23 lung was 76.7%; in the experiment on NCI-H226 lung it was 81.3%; in the experiment on NCI-H322M lung, 86.2%; in the experiment on HOP-62 NSCLC it was 68.8%; with NCI-H460 lung it was 85.8%; in the experiment with HOP-92 NSCLC it was 2.29% (active). Also, the growth in the experiment with NCI-H522 lung was 67.9%; in the experiment with A549/ATCC NSCLC, 89.2%; in the experiment on 786-0 renal, 84.3%; with COLO 205 colon, 93.1%.
For `Cc1ccc(C2=Nc3c(N)ncnc3NC(c3ccc4c(c3)OCO4)C2)cc1` (stereo not given), the growth with NCI-H23 lung was 74.3%; in the experiment on NCI-H226 lung it was 85.1%; in the experiment with NCI-H322M lung it was 102%; in the experiment with HOP-62 NSCLC it was 64.5%; in the experiment on NCI-H460 lung it was 42.4%; in the experiment on HOP-92 NSCLC, 8.52% (active). Also, the growth in the experiment with NCI-H522 lung is 47.2%; in the experiment on A549/ATCC NSCLC, 56.4%; in the experiment with 786-0 renal it was 80.8%; with COLO 205 colon, 37.3%.
`C#CCOc1ccc2ncnc(Nc3ccc(NC(=O)CCl)cc3)c2c1`: the growth was -39% (active) in the experiment with NCI-H23 lung; 47.6% in the experiment with NCI-H226 lung; 51.6% in the experiment with NCI-H322M lung; 21.4% in the experiment with HOP-62 NSCLC; -46.4% (active) with NCI-H460 lung; -7.62% (active) in the experiment on HOP-92 NSCLC. Further, the growth in the experiment with NCI-H522 lung was -77.9% (active); in the experiment with A549/ATCC NSCLC, 18.7%; in the experiment with 786-0 renal, -65.3% (active); in the experiment on COLO 205 colon, -8.04% (active).
Regarding `COc1ccc(-c2nc3c(c(-c4ccccc4)nn3-c3ccccc3)c(-c3ccc(N4CCN(C)CC4)cc3)c2C#N)cc1`, the growth in the experiment with NCI-H23 lung was 98.6%; with NCI-H226 lung it was 94.2%; with NCI-H322M lung, 97.5%; in the experiment with HOP-62 NSCLC it was 103%; with NCI-H460 lung it was 101%; in the experiment with HOP-92 NSCLC, 83.2%. The growth with NCI-H522 lung is 94.4%; in the experiment on A549/ATCC NSCLC, 89.3%; in the experiment with 786-0 renal, 78.9%; in the experiment with COLO 205 colon, 114%.
Turning to `COc1ccc(/C=C2\COc3ccc(O)c(O)c3C2=O)cc1`, the growth in the experiment with NCI-H23 lung is 33.2%; in the experiment on NCI-H226 lung it was 67.4%; in the experiment on NCI-H322M lung, 47.9%; in the experiment with HOP-62 NSCLC, 10.8%; in the experiment on NCI-H460 lung, 19.2%; in the experiment on HOP-92 NSCLC, -6.45% (active). Further, the growth with NCI-H522 lung is -60.5% (active); with A549/ATCC NSCLC, 38.1%; in the experiment on 786-0 renal, -40.9% (active); with COLO 205 colon, 66.2%.
For `O=C(O)c1ccc(-n2cc(/C=N/Nc3ccc(F)cc3)c(-c3cc4ccccc4oc3=O)n2)cc1`, the growth with NCI-H23 lung is 90.8%; with NCI-H226 lung, 101%; in the experiment on NCI-H322M lung it was 85.4%; with HOP-62 NSCLC, 84.3%; with NCI-H460 lung it was 96.5%; in the experiment with HOP-92 NSCLC it was 81.5%. For the same compound, the growth in the experiment on NCI-H522 lung was 50.9%; in the experiment on A549/ATCC NSCLC, 92.9%; in the experiment with 786-0 renal, 74.6%; with COLO 205 colon, 110%.
For the compound `O=C1/C(=C/c2ccc(F)cc2)COc2ccc(O)cc21`, the growth was 97% in the experiment with NCI-H23 lung; 108% in the experiment with NCI-H226 lung; 94.6% with NCI-H322M lung; 104% with HOP-62 NSCLC; 98.8% in the experiment with NCI-H460 lung; 104% in the experiment with HOP-92 NSCLC. Besides, the growth in the experiment with NCI-H522 lung was 75.7%; with A549/ATCC NSCLC, 92.5%; in the experiment on 786-0 renal, 79.8%; in the experiment with COLO 205 colon, 94.3%.
As for `O=C(Nc1nc2ccc(F)cc2s1)c1cccnc1Nc1ccc(Cl)cc1`, the growth was 9.97% (active) in the experiment on NCI-H23 lung; 44.1% in the experiment on NCI-H226 lung; 30.9% in the experiment with NCI-H322M lung; 75.6% in the experiment on HOP-62 NSCLC; 9.26% (active) in the experiment on NCI-H460 lung; 0.414% (active) in the experiment with HOP-92 NSCLC. The growth with NCI-H522 lung was 21.1%; with A549/ATCC NSCLC, 31%; in the experiment with 786-0 renal it was 56.2%; in the experiment with COLO 205 colon it was 49.8%.
For `C=C1C(=O)O[C@H]2[C@H]1CC/C(COC(=O)CSCCSCC(=O)OC/C1=C/CC[C@@]3(C)O[C@H]3[C@H]3OC(=O)C(=C)[C@@H]3CC1)=C\CC[C@@]1(C)O[C@@H]21`, the growth in the experiment on NCI-H23 lung was 40.6%; in the experiment with NCI-H226 lung, 8.95% (active); with NCI-H322M lung, 77.2%; in the experiment on HOP-62 NSCLC, 81.2%; with NCI-H460 lung it was 22.1%; in the experiment with HOP-92 NSCLC it was -0.141% (active). Also, the growth was -76.2% (active) with NCI-H522 lung, 69.5% in the experiment on A549/ATCC NSCLC, -24.2% (active) with 786-0 renal and -37.7% (active) in the experiment on COLO 205 colon.
`O=C(CI)NC1Oc2ccccc2-c2oc(=O)c(-c3ccccc3)cc21` (stereo not given): the growth was -55.7% (active) with NCI-H23 lung; -43.3% (active) with NCI-H226 lung; 105% in the experiment on NCI-H322M lung; -3.99% (active) with HOP-62 NSCLC; 0.996% (active) in the experiment on NCI-H460 lung; -72.4% (active) in the experiment on HOP-92 NSCLC. Further, the growth was -75.6% (active) in the experiment with NCI-H522 lung, 94.7% in the experiment on A549/ATCC NSCLC, -79.3% (active) in the experiment with 786-0 renal and -53.5% (active) with COLO 205 colon.
